# Screens as filed in PubChem BioAssay.
# Hits are enriched below; roughly 4.6% of the tested compounds scored in any of these assays.
# NLRP3 yeast inh = NALP3 inflammasome inhibitors in reconstituted yeast, primary screen, luminescence, uHTS; Yeast reconstituted NLRP3/ASC/caspase-1, beta-gal luminescence, 24 h; inhibition, % at 10 µM; 0.39% of 330,000 active; AID 2825, 2010;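 active = inhibition of 50% or more; inactive = inhibition below 50%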;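 note: plate controls were induced DMSO wells for no effect and uninduced yeast grown without galactose for full effect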
# tim23-1 inh = growth inhibitors of tim23-1 mutant yeast, primary screen, luminescence, uHTS | S. cerevisiae tim23-1 growth, BacTiter-Glo luminescence, 24 h | inhibition, % at 20 µM | 1.3% of 330,000 active | AID 463212, 2010;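 active = growth inhibition of the mutant yeast at or above 50%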;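 note: temperature-sensitive mutant grown at 25 °C; plate controls were DMSO-treated mutant yeast for no effect and medium wells lacking yeast for full effect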
# PfHsp90 yeast 2 = growth inhibition of PfHsp90-expressing yeast, primary screen, antimalarial PfHsp90 inhibitor project, S. cerevisiae, BacTiter-Glo luminescence, single point, set 2; BacTiter-Glo ATP, 48 h; yeast lacking PDR1 and PDR3 efflux regulators; inhibition, % at 9.4 µM; 0.32% of 310,000 active;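 active = every replicate shows inhibition above about 80%, whatever the replicate mean, limit read from the data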;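 note: 0% = DMSO neutral controls and 100% = 20 µM radicicol positive controls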
# tim10-1 inh = growth inhibitors of tim10-1 mutant yeast, primary screen, luminescence, uHTS. inhibition, % at 20 µM. S. cerevisiae tim10-1 ts strain growth, BacTiter-Glo, 24 h. 2.2% of 330,000 active;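 active = inhibition of at least 40%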;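 note: mutant grown at 25 °C; 0% = DMSO wells with yeast and 100% = wells holding no yeast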
# SKKanGAS inh = S. pyogenes SKKanGAS growth inhibitors in kanamycin, primary screen, streptokinase expression inhibitor project, SKKanGAS strain, BacTiter-Glo luminescence. 6 h. inhibition, % at 7.5 µM. 1.3% of 300,000 active;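 active = mean replicate score, as percent of positive control median, at least 50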;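 note: strain carries kanamycin resistance gene driven by streptokinase promoter and grows in 40 µg/ml kanamycin; loss of luminescence reflects streptokinase promoter inhibition or plain growth inhibition; 0% = median of DMSO wells and 100% = positive control at its reference dose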
# TIM10 inh = growth inhibitors of isogenic TIM10 control yeast, primary screen, counter-screen for tim10-1 yeast inhibitor project, luminescence, uHTS | S. cerevisiae TIM10 strain growth, BacTiter-Glo luminescence, 24 h | inhibition, % at 10 µM | 1.4% of 330,000 active;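 active = inhibition of 40% or more at the single tested concentration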;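 note: wild-type TIM10 isogenic control strain grown at permissive 25 °C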
# tim10-1 conf = growth inhibitors of tim10-1 mutant yeast, confirmation, single concentration, luminescence, S. cerevisiae; inhibition, % at 20 µM; shares compounds with tim10-1 inh; S. cerevisiae tim10-1 ts strain growth, BacTiter-Glo, 24 h; 56% of 7,400 active; AID 463213, 2010;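 active = inhibition of yeast growth at or above a set limit in either of two repeat tests at 20 µM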;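 note: tim10-1 mutant grown at permissive 25 °C to find synthetic lethal compounds; 0% = DMSO yeast wells and 100% = medium wells without yeast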
# Starred values were filed as active, the others as inactive; nt = not tested or not shown.
SMILES,NLRP3 yeast inh,tim23-1 inh,PfHsp90 yeast 2,tim10-1 inh,SKKanGAS inh,TIM10 inh,tim10-1 conf
COc1ccccc1NC(=O)C(C)OC(=O)/C=C/c1ccc2ccccc2n1 (stereo not drawn),9,46,5,52*,-7,14,30*
O=C(COC(=O)CCCN=C1NS(=O)(=O)c2ccccc21)NNC(=O)c1ccccc1,10,4,nt,2,1,9,nt
CCOC(=O)C1(CC2CCCCO2)CCN(Cc2cc3ccccc3[nH]2)CC1 (stereo not drawn),21,29,0,16,1,17,nt
CC1(C)CC(=O)C2=C(C1)N=C1c3ccccc3C(=O)C1C2c1ccc(Cl)cc1 (stereo not drawn),13,32,0,44*,50*,35,31*
Cc1nc(NC(=O)CSc2cc(C)c3ccccc3n2)c(Cl)cc1Cl,36,42,-8,41*,8,22,24
CCOc1cc(/C=N/NC(=O)CN2CCOCC2)ccc1OCc1ccc(Cl)cc1,25,16,-19,42*,6,18,10
COc1cc(CCC(=O)OCc2nnc(-c3ccccc3)o2)cc(OC)c1OC,-10,19,-1,32,-1,21,nt
NC(=S)N1OC[C@@H]2COc3ccc4ccccc4c3[C@@H]21,13,30,6,41*,6,39,21
O=C(CSCc1cccc(Br)c1)N/N=C/c1ccc2c(c1)OCO2,23,37,2,43*,9,14,36*
CCCc1sc(N)nc1-c1ccc(Cl)cc1,-5,13,-33,43*,-6,18,20
COc1ccc(C(=O)c2sc3nc(-c4ccccc4)ccc3c2N)cc1,14,20,-7,45*,nt,5,19
Cc1cc(C)c(N=Cc2c(O)n(-c3nccs3)c(=O)c3ccccc23)c(C)c1,28,42,-22,41*,31,36,32*
COc1ccc(OC)c(-c2csc(NC(=O)C3COc4ccccc4O3)n2)c1 (stereo not drawn),32,-1,-19,9,21,17,nt
O=C(CC1C(=O)NCCN1Cc1cccc(Oc2ccccc2)c1)NCCc1cscn1 (stereo not drawn),-3,20,-15,42*,-1,16,28
Cc1cc(N(CCO)CCO)ccc1N=Nc1cc(F)ccc1F,28,45,nt,41*,1,16,38*
Cc1c(C)n(C)c2ccc(C(=O)Nc3cccc4ccccc34)cc12,25,38,-19,43*,2,24,32*
O=C(Nc1nc2ccccc2s1)C1CC(=O)N(c2ccc(F)cc2)C1 (stereo not drawn),14,13,8,10,8,17,nt
Cc1cc(C)c2c(NC(=S)NC(=O)c3ccccc3)nn(C)c2n1,15,28,-12,50*,-1,4,21
CCOc1ccccc1NC(=O)CCSc1nc2n[nH]c(C)c2c(=N)n1-c1ccccc1Cl,-5,1,-7,21,-1,22,nt
C=CCNC(=O)c1cc2sccc2n1C,8,-4,-4,-13,-7,-23,nt
CCC(=O)NC(c1ccco1)c1cc(Cl)c2cccnc2c1O (stereo not drawn),-25,46,52,40,-6,1,28
Cc1c(NC(=S)NC(=O)c2sc3ccccc3c2Cl)cccc1C(=O)O,19,22,-7,8,16,9,nt
Cc1ccc(C(=O)N(C)CCOc2ccccc2)cc1S(=O)(=O)N1CCOCC1,16,15,12,17,nt,13,nt
O=C1NC(=O)/C(=C/c2ccccc2OCc2ccccc2)S1,18,20,6,46*,27,40,37*
O=c1[nH]c(NNC(=S)NCc2ccccc2)nc2c1C1(CCCCC1)Cc1ccccc1-2,4,21,nt,43*,101*,32,30
SMILES,NLRP3 yeast inh,tim23-1 inh,PfHsp90 yeast 2,tim10-1 inh,SKKanGAS inh,TIM10 inh,tim10-1 conf
COc1ccc(-c2nc(C#N)c(N3CCc4ccccc4C3)o2)cc1OC,19,31,nt,21,14,13,nt
S=C1NC[C@H](Cc2ccccc2)N1CCCCC1CCCCC1,28,19,5,4,16,-2,nt
CCOC(=O)[C@@H]1[C@H]2COc3cc(OC)ccc3[C@@H]2N2C(=O)N(c3ccc(C(F)(F)F)cc3)C(=O)[C@@]12C,12,25,-2,12,15,19,nt
N/C(Cc1cccs1)=N\OC(=O)COc1ccc(Cl)cc1Cl,26,44,9,49*,15,26,52*
Cn1c(SCC(=O)Nc2cccnc2Cl)nc2ccccc21,15,7,nt,-5,nt,-5,nt
O=C(CCC(=O)c1ccccc1)NC1CCCN(Cc2ccccc2F)C1 (stereo not drawn),4,3,15,15,-1,-2,nt
CCOC(=O)c1ccc(Oc2ccc(C(F)(F)F)cn2)cc1,1,3,9,7,8,7,nt
COC(=O)c1c(-c2ccccc2Cl)noc1/C=C/N(C)C,-13,35,8,40*,3,27,26
O=C(Nc1ccccc1N1CCN(C(=O)c2ccc(Cl)cc2)CC1)c1cccc([N+](=O)[O-])c1,21,32,17,42*,25,20,13
Cc1nc2sc(-c3ccccc3)cc2c(=O)n1N,26,13,45,28,34,-8,nt
COc1ccc(C(=O)C(CN2CCCC2)c2ccccc2)cc1 (stereo not drawn),16,-26,0,45*,1,38,43*
Cc1ccc(C(=O)O/N=C(\N)c2ccc(Br)cc2)cc1,21,21,3,-25,-6,23,nt
O=C(NC(=S)NC1C2CC3CC(C2)CC1C3)C12CC3CC(CC(C3)C1)C2 (stereo not drawn),0,35,-20,46*,3,39,15
CCOC(=O)c1nn(C)c(=S)n(C)c1=O,nt,nt,-2,nt,nt,nt,nt
CCC(C)Sc1ccc([C@H]2N[C@@](CC(C)C)(C(=O)OC)[C@H]3C(=O)N(C)C(=O)[C@@H]23)cc1 (stereo partly drawn),18,33,25,17,7,20,nt
COc1ccc(NC(=O)c2sc3nc(N4CCOCC4)c4c(c3c2N)CC(C(C)C)OC4)c(OC)c1 (stereo not drawn),15,1,-14,43*,7,-5,4
Cc1cc(C)cc(NC(=O)CN2CCCN(S(=O)(=O)c3ccc(Br)s3)CC2)c1,10,31,22,44*,11,29,24
Cc1cc(C)c2cc(C#N)c(N3CCCN(C(=S)NCCCN(C)C)CC3)nc2c1,17,36,-12,40*,3,32,31*
